Reference: PMC11062922 (Nature Chemical Biology, 2023)

What was measured:
[1] = tested on: MAP3K11; conditions: compound concentrations:3nM, 10nM, 30nM, 100nM, 300nM, 1000nM, 3000nM, 30000nM,R2:0.99429213742215306,slope:0.76505348781975802,EC50 Standard Error, by the legend:Standard error of the EC50 estimation as provided by the drc package.
[2] = tested on: MAP4K2; conditions: compound concentrations:3nM, 10nM, 30nM, 100nM, 300nM, 1000nM, 3000nM, 30000nM,R2:0.97693743702181501,slope:1.5044165115380901,EC50 Standard Error, by the legend:Standard error of the EC50 estimation as provided by the drc package.
[3] = tested on: MARK2; conditions: compound concentrations:3nM, 10nM, 30nM, 100nM, 300nM, 1000nM, 3000nM, 30000nM,R2:0.98471401601648001,slope:1.6013857186590299,EC50 Standard Error, by the legend:Standard error of the EC50 estimation as provided by the drc package.
[4] = tested on: MARK3; conditions: compound concentrations:3nM, 10nM, 30nM, 100nM, 300nM, 1000nM, 3000nM, 30000nM,R2:0.98601648224136496,slope:1.5139039229536799,EC50 Standard Error, by the legend:Standard error of the EC50 estimation as provided by the drc package.
[5] = tested on: MARK4; conditions: compound concentrations:3nM, 10nM, 30nM, 100nM, 300nM, 1000nM, 3000nM, 30000nM,R2:0.98999073963654005,slope:9.1146195696381707,EC50 Standard Error, by the legend:Standard error of the EC50 estimation as provided by the drc package.
[6] = tested on: NEK1; conditions: compound concentrations:3nM, 10nM, 30nM, 100nM, 300nM, 1000nM, 3000nM, 30000nM,R2:0.97961263644427599,slope:0.99029629152452003,EC50 Standard Error, by the legend:Standard error of the EC50 estimation as provided by the drc package.
[7] = tested on: NUAK1; conditions: compound concentrations:3nM, 10nM, 30nM, 100nM, 300nM, 1000nM, 3000nM, 30000nM,R2:0.91267183430565202,slope:2.53834648929845,EC50 Standard Error, by the legend:Standard error of the EC50 estimation as provided by the drc package.
[8] = tested on: PAK4; conditions: compound concentrations:3nM, 10nM, 30nM, 100nM, 300nM, 1000nM, 3000nM, 30000nM,R2:0.99818475591728295,slope:0.99089042450123299,EC50 Standard Error, by the legend:Standard error of the EC50 estimation as provided by the drc package.
[9] = tested on: PDPK1;PDPK2P; conditions: compound concentrations:3nM, 10nM, 30nM, 100nM, 300nM, 1000nM, 3000nM, 30000nM,R2:0.91971580292243504,slope:1.29280126727837,EC50 Standard Error, by the legend:Standard error of the EC50 estimation as provided by the drc package.
[10] = tested on: PHKG2; conditions: compound concentrations:3nM, 10nM, 30nM, 100nM, 300nM, 1000nM, 3000nM, 30000nM,R2:0.987331752692992,slope:1.79353666450797,EC50 Standard Error, by the legend:Standard error of the EC50 estimation as provided by the drc package.
[11] = tested on: PLK4; conditions: compound concentrations:3nM, 10nM, 30nM, 100nM, 300nM, 1000nM, 3000nM, 30000nM,R2:0.98129496676024397,slope:1.0145275307596699,EC50 Standard Error, by the legend:Standard error of the EC50 estimation as provided by the drc package.
[12] = tested on: PRKD2; conditions: compound concentrations:3nM, 10nM, 30nM, 100nM, 300nM, 1000nM, 3000nM, 30000nM,R2:0.99348954984815097,slope:2.8520769192550901,EC50 Standard Error, by the legend:Standard error of the EC50 estimation as provided by the drc package.
[13] = tested on: PRKD3; conditions: compound concentrations:3nM, 10nM, 30nM, 100nM, 300nM, 1000nM, 3000nM, 30000nM,R2:0.98624890214185301,slope:1.3007514421669799,EC50 Standard Error, by the legend:Standard error of the EC50 estimation as provided by the drc package.
[14] = target: Q6ZSR9 (human, UniProt Q6ZSR9); conditions: compound concentrations:3nM, 10nM, 30nM, 100nM, 300nM, 1000nM, 3000nM, 30000nM,R2:0.98031780619019204,slope:1.5136598557560801,EC50 Standard Error, by the legend:Standard error of the EC50 estimation as provided by the drc package.
Q6ZSR9, sequence (Q6ZSR9 whole entry, looked up): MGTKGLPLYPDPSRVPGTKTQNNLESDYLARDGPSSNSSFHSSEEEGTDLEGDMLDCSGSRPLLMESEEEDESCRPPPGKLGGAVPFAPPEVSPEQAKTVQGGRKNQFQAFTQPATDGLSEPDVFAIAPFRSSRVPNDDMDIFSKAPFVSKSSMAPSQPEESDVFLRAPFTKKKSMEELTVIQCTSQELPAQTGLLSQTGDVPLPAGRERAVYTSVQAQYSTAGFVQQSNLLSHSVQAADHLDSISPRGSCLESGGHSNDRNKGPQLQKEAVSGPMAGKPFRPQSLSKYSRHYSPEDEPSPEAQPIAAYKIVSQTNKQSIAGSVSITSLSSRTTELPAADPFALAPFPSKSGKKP

[15] = tested on: RET; conditions: compound concentrations:3nM, 10nM, 30nM, 100nM, 300nM, 1000nM, 3000nM, 30000nM,R2:0.99332600963227702,slope:0.91132357301438205,EC50 Standard Error, by the legend:Standard error of the EC50 estimation as provided by the drc package.
[16] = tested on: SIK2; conditions: compound concentrations:3nM, 10nM, 30nM, 100nM, 300nM, 1000nM, 3000nM, 30000nM,R2:0.98900734002019797,slope:1.1146515084845601,EC50 Standard Error, by the legend:Standard error of the EC50 estimation as provided by the drc package.
[17] = tested on: SLK; conditions: compound concentrations:3nM, 10nM, 30nM, 100nM, 300nM, 1000nM, 3000nM, 30000nM,R2:0.98664495046468503,slope:1.29889224696913,EC50 Standard Error, by the legend:Standard error of the EC50 estimation as provided by the drc package.
[18] = tested on: STK10; conditions: compound concentrations:3nM, 10nM, 30nM, 100nM, 300nM, 1000nM, 3000nM, 30000nM,R2:0.96114701391993196,slope:1.3567914051898999,EC50 Standard Error, by the legend:Standard error of the EC50 estimation as provided by the drc package.
[19] = tested on: STK11; conditions: compound concentrations:3nM, 10nM, 30nM, 100nM, 300nM, 1000nM, 3000nM, 30000nM,R2:0.98533886968205897,slope:6.0517648666997097,EC50 Standard Error, by the legend:Standard error of the EC50 estimation as provided by the drc package.
[20] = tested on: NQO2; conditions: compound concentrations:3nM, 10nM, 30nM, 100nM, 300nM, 1000nM, 3000nM, 30000nM,R2:0.94793507341518402,slope:1.3847657393086299,EC50 Standard Error, by the legend:Standard error of the EC50 estimation as provided by the drc package.

TAK659
EC50 [1]: 9090 nM | Kd ([1]; read-out: apparent Kd): 7190 nM | EC50 [2]: 595 nM | Kd ([2]; read-out: apparent Kd): 459 nM | EC50 [3]: 837 nM | Kd ([3]; read-out: apparent Kd): 762 nM | EC50 [4]: 680 nM | Kd ([4]; read-out: apparent Kd): 670 nM | EC50 [5]: 1050 nM | Kd ([5]; read-out: apparent Kd): 1050 nM | EC50 [6]: 589 nM | Kd ([6]; read-out: apparent Kd): 529 nM | EC50 [7]: 1020 nM | Kd ([7]; read-out: apparent Kd): 312 nM | EC50 [8]: 336 nM | Kd ([8]; read-out: apparent Kd): 276 nM | EC50 [9]: 639 nM | Kd ([9]; read-out: apparent Kd): 639 nM | EC50 [10]: 201 nM | Kd ([10]; read-out: apparent Kd): 201 nM | EC50 [11]: 148 nM | Kd ([11]; read-out: apparent Kd): 77.2 nM | EC50 [12]: 1010 nM | Kd ([12]; read-out: apparent Kd): 895 nM | EC50 [13]: 1410 nM | Kd ([13]; read-out: apparent Kd): 1180 nM | EC50 [14]: 566 nM | Kd ([14]; read-out: apparent Kd): 493 nM | EC50 [15]: 22.7 nM | Kd ([15]; read-out: apparent Kd): 12.1 nM | EC50 [16]: 260 nM | Kd ([16]; read-out: apparent Kd): 140 nM | EC50 [17]: 516 nM | Kd ([17]; read-out: apparent Kd): 516 nM | EC50 [18]: 725 nM | Kd ([18]; read-out: apparent Kd): 725 nM | EC50 [19]: 1150 nM | Kd ([19]; read-out: apparent Kd): 1150 nM

Entospletinib
EC50 [20]: 295 nM | Kd ([20]; read-out: apparent Kd): 131 nM
